This is an account of results in PubChem BioAssay (NCI).

About 83,000 compounds went through this panel and 20% of them were active in at least one assay; those are over-represented in the sample as a whole.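 Cells were grown in 96-well plates and exposed to the test compound at a single concentration for 48 hours; results are reported as percent growth, with values below 10 considered active.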 A number with no mark means an inactive call. Activity calls are given as the source filed them.

Common to all, as to test: NCI-60 one-dose screen, 48 h (100 = growth as untreated, 0 = no growth, -100 = all killed)
Common to all, as to details: 10 µM unless noted

The subject of test [1] is NCI-H23 lung.
Test [2] relates to NCI-H226 lung.
The test system of test [3] is NCI-H322M lung.
Test [4] deals with HOP-62 NSCLC.
The test system of test [5] is NCI-H460 lung.
The subject of test [6] is NCI-H522 lung.
In test [7] the test system is A549/ATCC NSCLC.
In test [8] the test system is 786-0 renal.
The test system of test [9] is COLO 205 colon.
Test [10] deals with DU-145 prostate.
Test [11] has as its system K-562 leukemia.
The subject of test [12] is MALME-3M melanoma.
The subject of test [13] is MDA-MB-231 breast.
Test [14] deals with SF-268 CNS.
Test [15] concerns SF-295 CNS.
Test [16] relates to SF-539 CNS.
Test [17] relates to UACC-257 melanoma.
The subject of test [18] is RXF 393 renal.
The test system of test [19] is M14 melanoma.
For test [20], the system named is HCT-15 colon.

`COc1cc(/C=C2\COc3ccc(O)c(O)c3C2=O)cc(OC)c1`: the growth was 49.1% in test [1]; 68.3% in [2]; 29.2% in test [3]; 2.74% (active) in test [4]; 10.5% in test [5]; -42.1% (active) in test [6]. For the same compound, the growth in test [7] is 24.6%; in [8], -29.4% (active); in test [9], 32.5%; in test [10] it was 9.48% (active); in [11] it was -0.232% (active); in [12], -59.4% (active). The growth in test [13] was -37.1% (active); in test [14], 11%; in test [15], 80.3%; in [16] it was -70.1% (active); in test [17], 6.52% (active).

For the compound `COc1ccc(-c2nn(-c3cccc(Cl)c3)cc2C2CC(c3ccccc3)=NN2C(C)=O)cc1` (stereo unspecified), the growth is 84.2% in test [1]; 37.9% in test [2]; 76.8% in test [3]; -18.1% (active) in test [4]; 39.6% in test [5]; 60.9% in [6]. Also, the growth in [7] is 67.6%; in [8] it was 72.2%; in [9] it was 81.6%; in test [10], 72.2%; in [11], 96.1%; in test [12] it was 46.8%. For the same compound, the growth was 72.9% in [13]; 54.4% in test [18]; 66.9% in [14]; 50.6% in [16]; 86.2% in [17]; 89.2% in test [19]. The growth in test [20] is 86%.

Consider `COc1ccc(-c2noc(N)c2-c2cc(OC)c3c(c2)OCO3)cc1`, for which the growth in test [1] was 28.1%; in test [2], 86.3%; in [3], 57.5%; in test [4], 34.6%; in [5] it was 16%; in [6], -23.4% (active). The growth was 29.2% in test [7]; 59.7% in test [8]; 12.4% in [9]; 28.7% in test [10]; 2.56% (active) in test [11]; -2.12% (active) in [12]. Also, the growth in [13] is 47.6%; in [18] it was 32.4%; in [14], 35.6%; in test [16] it was 9.14% (active); in test [17] it was 50.8%; in [19], 11.7%. In addition, the growth in [20] is 20.6%.

For `COc1cc(/C=C/C(=O)c2ccc(F)cc2)ccc1OCCCCCOc1cc2c(cc1OC)C(=O)N1CCCC1C=N2` (stereo unspecified), the growth in [1] is -32.6% (active); in [2], -49.7% (active); in test [3], -2.96% (active); in [4], -34.8% (active); in [5], 3.88% (active); in [6] it was -59.9% (active). Besides, the growth in test [7] was 4.95% (active); in test [8], -43.3% (active); in test [9], -72% (active); in [10], -13.1% (active); in [11], -6.46% (active); in [12] it was -77.6% (active). In addition, the growth in test [13] was -33% (active); in [14] it was -29.9% (active); in test [15], 72.2%; in test [16], -67.1% (active); in test [17] it was 8.38% (active); in test [19], -70% (active).

`COc1cccc(C2C(C#N)=C(N)Oc3cc(OC)ccc32)c1` (stereo unspecified): the growth is 16.2% in test [1]; 72.6% in test [2]; 32.6% in test [3]; 24.6% in test [4]; 7.42% (active) in test [5]; -38.4% (active) in test [6]. The growth was 15.6% in [7]; 29.9% in test [8]; -73.4% (active) in test [9]; -15.2% (active) in test [10]; -4.51% (active) in test [11]; 36.6% in test [12]. Further, the growth in test [13] was -15.4% (active); in test [18], 26.9%; in test [14] it was 18.3%; in test [16] it was -13.3% (active); in [17], 59.2%; in test [19], 12.6%. In addition, the growth in test [20] was 10.4%.

In the case of `O=[N+]([O-])c1ccc(N/N=C/c2c(O)ccc3ccccc23)nc1`, the growth was 61.4% in test [1]; 89% in test [2]; 19.7% in test [3]; 45.6% in [4]; 24.2% in test [5]; 18.5% in [6]. For the same compound, the growth in [7] is 49.2%; in [8] it was 59.2%; in test [9], 73.1%; in test [10] it was 39.4%; in test [11] it was 31.7%; in test [13] it was 47.5%. Further, the growth in test [18] was 67.1%; in test [14], 45.8%; in test [15], 25.1%; in test [16] it was 46%; in test [17], 29.5%; in test [19], 65.3%. The growth in [20] was 24.5%.

In the case of `CCOc1cc(C(C)(C)C)ccc1C1=N[C@H](c2ccc(Cl)cc2)[C@H](c2ccc(Cl)cc2)N1C(=O)N1CCN(CC#Cc2cccc3c2CN([C@@H]2CCC(=O)NC2=O)C3=O)CC1`, the growth is 77% in test [1]; -17.3% (active) in test [2]; 9.35% (active) in [3]; 40.7% in test [4]; 24.2% in [5]; 39.3% in [6]. For the same compound, the growth is 24.8% in [7]; 43.8% in test [8]; 8.66% (active) in test [9]; 57.1% in test [10]; 24.5% in test [11]; -32.9% (active) in [12]. The growth was -15.5% (active) in [13]; 39.9% in test [14]; 35.1% in test [15]; 70.3% in [16]; 42.6% in test [17]; 2.53% (active) in test [20].

`COc1cc(/C=C2\COc3ccc(O)cc3C2=O)cc(OC)c1`: the growth in test [1] is 93.8%; in test [2], 94.9%; in [3], 90.8%; in test [4], 86%; in [5], 82.4%; in [6], 32.3%. In addition, the growth is 92.3% in test [7]; 87.6% in test [8]; 81.6% in test [9]; 72% in [10]; 5.63% (active) in test [11]; 70.3% in test [12]. Besides, the growth is 77% in test [13]; 85.2% in test [14]; 93.4% in [15]; 80.7% in [16]; 82.1% in [17]; 37.9% in test [20].

Consider `CCN1C(=O)c2ccc3c4c(ccc(c24)C1=O)C(=O)N(CCCNCc1ccccc1OC)C3=O`, for which the growth in test [1] is -42.7% (active); in test [2] it was -36.6% (active); in test [3] it was -31.6% (active); in [4] it was -36.8% (active); in test [5] it was -57.8% (active); in test [6], -87.1% (active). In addition, the growth in test [7] is -58.1% (active); in [8] it was -51.5% (active); in test [9] it was -81.5% (active); in test [10] it was -87.4% (active); in test [11], -36% (active); in test [12], -87.6% (active). Moreover, the growth in [13] was 2.92% (active); in [14] it was -15.5% (active); in test [15], -69.8% (active); in test [16], -96.4% (active); in test [17], -88.6% (active); in [19], -92.8% (active). Also, the growth in test [20] was -78.3% (active).
